The structures appear in SMILES notation.

This assay in a line: modulators of S6 phosphorylation in cells, primary screen, cell-based, A549, cytoblot, luminescence, serum-stimulated (AID 1158).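 Further: serum-stimulated A549 lung adenocarcinoma cells; signal is phosphorylated S6 detected by cytoblot immunostaining with HRP secondary.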 The settings on record: A549 phospho-S6 cytoblot, 5 h, higher = more signal.
Turning to `COc1ccc(C#Cc2ccc3c(c2)[C@]2(C(=O)N3)[C@H](C(=O)N3CCN(c4ncccn4)CC3)[C@H]3C(=O)O[C@H](c4ccccc4)[C@H](c4ccccc4)N3[C@@H]2c2ccc(O)cc2)cc1`, the z-score is -0.2. The figure for `CCCC[C@H]1C[C@@H]1[C@@H]1N(P(=O)(c2ccccc2)c2ccccc2)[C@](CO)(c2ccccc2)CC12CC2` is 0.353; for `O=C(N1CCCCC1)[C@]1(CCS(=O)(=O)c2ccccc2)N=C(c2ccc(OCCCO)cc2)O[C@@H]1c1ccccc1` it is 1.54. The value for `OCCCc1cc[n+](Cc2cccc(OC(F)(F)F)c2)cc1` was 0.211; that for `COc1ccc([Si](C)(C)[C@H]2[C@H](CC(=O)N3CCC[C@H]3CO)O[C@@]3(C(=O)N(Cc4cccc(N5CCC5=O)c4)c4ccccc43)[C@@H]2C)cc1` was 0.249; that for `CCCNC(=O)[C@@]1(c2ccc([N+](=O)[O-])cc2)CC(=O)N(CC23CC4CC(CC(C4)C2)C3)[C@@H]1c1ccc(CO)cc1I` was -0.151. The figure for `CCCNC(=O)[C@@]1(C)c2ccccc2C(=O)N(Cc2cc(F)cc(C(F)(F)F)c2)[C@H]1c1ccc(CO)cc1` is 0.324; for `C=C[C@H](C)[C@H](OC(=O)Nc1ccc(OC)cc1)c1ccc(O)c2ccccc12` it is 0.486.

In the case of `O=c1cccc(-c2ccccc2)o1`, the z-score was -0.548. The value for `CC1CC/C=C\[C@H]2OC34C=CCN(Cn5nnc6ccccc65)C(=O)[C@H]3N(CCCO)C(=O)[C@@H]4C2C(=O)O1` (stereo partly specified) was 0.114; that for `COc1ccc(C#Cc2ccc3c(c2)[C@]2(C(=O)N3)[C@H](c3ccc(OCCO)cc3)N3[C@H](c4ccccc4)[C@H](c4ccccc4)OC(=O)[C@H]3[C@@H]2C(=O)Nc2nc3ccccc3s2)cc1` was 0.418.

Source of the values: PubChem BioAssay.
